Values without a mark were called inactive. Records with an inconclusive call do not appear. Entries that show only a call come without a potency. Active and inactive are the calls of the source. Unless noted, calls follow the shape of the dose curve; as a rule, active = well fitted curve in the direction sought with a large enough effect in the repeat runs; inconclusive = weak or mixed curves; inactive = no such curve, though single readings can be large; an effect the other way counts as inactive or inconclusive.
Key:
[1] = qHTS assay for small molecules that induce genotoxicity in human embryonic kidney cells expressing luciferase-tagged ATAD5 (AID 651632); also: nearly all actives have a fitted effect of over 15% in size
Outline: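 HEK293T cells carrying luciferase-tagged ATAD5 were given compound or DMSO vehicle and incubated 16 hr at 37C, 5% CO2. Luciferase activity was read after 30 min at room temperature with Amplite; a rise signals genotoxic stress.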

[2] = qHTS assay for small molecule agonists of the p53 signaling pathway - cell viability (AID 651633; calls by dose curve;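 also: p53RE-bla HCT reporter cells with a stable beta-lactamase p53 reporter; series mostly up to about 83 µM; nearly all actives have a fitted effect of over 30% in size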)
Outline: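 Viability counter-read: CellTiter-Glo luminescence (30 min, room temperature) in the same p53RE-bla plates. These plates had been exposed to compounds for 16 h at 37 C.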

[3] = qHTS assay for small molecules that induce genotoxicity in human embryonic kidney cells expressing luciferase-tagged ATAD5 - cell viability (AID 651634; calls by dose curve; also: nearly all actives have a fitted effect of over 25% in size)
Outline: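 HEK293T cells carrying luciferase-tagged ATAD5, 2,000 cells/well, exposed to compound for 15.5 hr at 37C. Viability read as live-cell protease activity by CellTiter-Fluor fluorescence after 30 min at 37C.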

[4] = qHTS assay for small molecule disruptors of the mitochondrial membrane potential - cell viability (AID 720634; calls by dose curve;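 also: human HepG2 liver cancer cells; series mostly up to about 83 µM; nearly all actives have a fitted effect of over 20% in size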)
Outline: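 HepG2 cells, 2,000 per well, attached overnight, then treated 1 hr at 37 C, 5% CO2. Viability read as ATP by CellTiter-Glo luminescence after 30 min at room temperature. Read in the same wells as the m-MPI membrane-potential dye assay.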

[5] = qHTS assay for small molecule disruptors of the mitochondrial membrane potential (AID 720635); also: potency is read from the fitted curve at half-maximal effect
Outline: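 Mitochondrial membrane potential tracked with Mito-MPS dye, red aggregates (ex 540/em 590 nm) against green monomers (ex 490/em 535 nm). Compound treatment 1 hr at 37C, dye 30 min in HepG2.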

[6] = qHTS assay to test for compound auto fluorescence at 590 nm (red) in HepG2 cells (AID 720674)
Outline: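 Red autofluorescence (Ex/Em 540/590 nm, Rose Bengal sodium equivalents) was measured in HepG2 cells, 2,000 per well in MEM plus 10% FBS, plated overnight at 37 C. Readings were taken 1 hr after adding 23 nL compound or DMSO, at 37 C and 5% CO2.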

[7] = qHTS assay to test for compound auto fluorescence at 535 nm (green) in HepG2 cells (AID 720675)
[8] = qHTS assay to test for compound auto fluorescence at 590 nm (red) in HEK293 cells (AID 720679)
Outline: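 Autofluorescence equivalency to Rose Bengal sodium, 540/590nm, in HEK293 cells exposed overnight to 23 nL compound per well.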

[9] = qHTS assay to test for compound auto fluorescence at 535 nm (green) in HEK293 cells (AID 720680)
[10] = qHTS assay to test for compound auto fluorescence at 460 nm (blue) in HEK293 cell free culture (AID 720681)
Outline: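 Blue fluorescence (Ex 405/Em 460 nm, triamterene-equivalent) was read immediately after pin transfer of compound or DMSO into medium (DMEM, 10% FBS) without cells.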

[11] = qHTS assay to test for compound auto fluorescence at 535 nm (green) in HEK293 cell free culture (AID 720682)
Outline: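 DMEM + 10% FBS, cell-free; cpd or DMSO pinned in; Ex485/Em535 read; output as fluorescein-equivalent signal.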

[12] = qHTS assay to test for compound auto fluorescence at 590 nm (red) in HEK293 cell free culture (AID 720683)
Outline: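 Red-channel autofluorescence of compounds in culture medium (DMEM, 10% FBS), no cells, measured at 540/590 nm. Rose Bengal sodium is the reference fluorophore for equivalence.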

[13] = qHTS assay to test for compound auto fluorescence at 460 nm (blue) in HepG2 cell free culture (AID 720685)
Outline: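 Compound (23 nL) or DMSO pinned into cell-free MEM with 10% FBS; blue fluorescence read at 405/460 nm excitation/emission, expressed as auto-fluorescence equivalency to triamterene.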

[14] = qHTS assay to test for compound auto fluorescence at 535 nm (green) in HepG2 cell free culture (AID 720686)
[15] = qHTS assay to test for compound auto fluorescence at 460 nm (blue) in HepG2 cells (AID 720687)
Outline: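 Blue-channel autofluorescence (Ex/Em 405/460 nm, triamterene-equivalent) was measured after 1 hr compound exposure at 37 C, 5% CO2. Cells were HepG2, plated overnight at 37 C in MEM plus 10% FBS.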

[16] = biological target: Glucocorticoid receptor (Homo sapiens) (UniProt P04150); experiment: qHTS assay to identify small molecule agonists of the glucocorticoid receptor (GR) signaling pathway (AID 720691; active = well fitted activation curve with a large enough effect in the signal ratio in the repeat runs, not every such curve was filed as active; the % refers to the signal ratio)
Chain of Glucocorticoid receptor (Homo sapiens) (P04150 whole entry, looked up): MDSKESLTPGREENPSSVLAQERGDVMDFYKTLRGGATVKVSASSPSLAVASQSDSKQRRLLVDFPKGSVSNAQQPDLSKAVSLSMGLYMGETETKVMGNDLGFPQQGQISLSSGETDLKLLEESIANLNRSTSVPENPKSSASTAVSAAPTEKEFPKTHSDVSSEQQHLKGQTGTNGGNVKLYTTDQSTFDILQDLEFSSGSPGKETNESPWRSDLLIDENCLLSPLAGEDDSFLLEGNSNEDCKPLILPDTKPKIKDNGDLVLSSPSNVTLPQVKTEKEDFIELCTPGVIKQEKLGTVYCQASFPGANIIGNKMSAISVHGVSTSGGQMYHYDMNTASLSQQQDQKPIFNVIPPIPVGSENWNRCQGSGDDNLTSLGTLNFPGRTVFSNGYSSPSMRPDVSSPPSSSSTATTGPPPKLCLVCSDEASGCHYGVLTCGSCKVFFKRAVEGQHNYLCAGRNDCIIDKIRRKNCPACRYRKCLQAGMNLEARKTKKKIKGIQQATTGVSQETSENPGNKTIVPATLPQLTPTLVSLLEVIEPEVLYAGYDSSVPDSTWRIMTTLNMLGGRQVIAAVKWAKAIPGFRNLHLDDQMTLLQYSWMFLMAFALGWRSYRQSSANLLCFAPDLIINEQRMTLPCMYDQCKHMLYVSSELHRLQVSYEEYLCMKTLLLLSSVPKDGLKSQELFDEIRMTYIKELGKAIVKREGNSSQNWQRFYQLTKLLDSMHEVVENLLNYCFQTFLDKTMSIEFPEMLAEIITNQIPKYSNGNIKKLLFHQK
Outline: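 GR-bla HeLa cells carrying a GRE-driven beta-lactamase reporter, exposed to compounds for 18 h at 37 C. Reporter activation read as fluorescence after 2 h with LiveBLAzer B/G FRET substrate at room temperature.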

[17] = biological target: Glucocorticoid receptor (Homo sapiens) (UniProt P04150); experiment: qHTS assay to identify small molecule antagonists of the glucocorticoid receptor (GR) signaling pathway (AID 720692; active = well fitted inhibition curve with a large enough effect in the signal ratio in the repeat runs, not every such curve was filed as active; the % refers to the signal ratio)
Outline: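 GR-bla HeLa cells carrying a GRE-driven beta-lactamase reporter received compound after 4 h plating, then dexamethasone (5 nM final). After 18 h at 37C, the FRET substrate was loaded for 2 h at room temperature and fluorescence read.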

[18] = qHTS assay to test for compound auto fluorescence at 460 nm (blue) in HEK293 cells (AID 720678)
Outline: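 Auto fluorescence in the blue band was quantified as triamterene equivalency. HEK293 cells were seeded at 2,000/well, dosed after a 4-5 hr attachment, and kept overnight at 37C before the 405/460 nm reading.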

[19] = qHTS assay to test for compound auto fluorescence at 590 nm (red) in HepG2 cell free culture (AID 720684)
Outline: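 Plate contents were MEM with 10% FBS plus test compound or DMSO, no cells. Fluorescence was recorded with 540 nm excitation and 590 nm emission.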

Structure (SMILES)	Potency [1]	Potency [2]	Potency [3]	outcome [4]	Potency [5]	outcome [6]	outcome [7]	outcome [8]	outcome [9]	outcome [10]	outcome [11]	outcome [12]	outcome [13]	outcome [14]	outcome [15]	Potency [16]	Potency [17]	outcome [18]	outcome [19]
CCCC[N+](C)(CCCC)CCCC	inactive	inactive	inactive	inactive	inactive	inactive	inactive	inactive	inactive	inactive	inactive	inactive	inactive	inactive	inactive	inactive	inactive		
O=C(O)Cc1csc(-c2ccc(Cl)cc2)n1	inactive	inactive	inactive	inactive	inactive	inactive			inactive	inactive	inactive	inactive	inactive	inactive	inactive			inactive	
COc1cccc(OC)c1C(=O)N[C@@H]1C(=O)N2[C@@H]1SC(C)(C)[C@@H]2C(=O)O	inactive	inactive	inactive	inactive	inactive	inactive	inactive	inactive	inactive	inactive	inactive	inactive	inactive	inactive	inactive	inactive	inactive		inactive
NC(CCC(=O)O)C(=O)O (stereo not drawn)	inactive	inactive	inactive	inactive	inactive	inactive	inactive	inactive	inactive	inactive	inactive	inactive	inactive	inactive	inactive	inactive	inactive	inactive	inactive
CCCCN(CCC(=O)OCC)C(C)=O	inactive	inactive	inactive	inactive		inactive	inactive	inactive	inactive	inactive	inactive	inactive	inactive	inactive	inactive	inactive	inactive	inactive	inactive
COc1c(N2CCNC(C)C2)c(F)cc2c(=O)c(C(=O)O)cn(C3CC3)c12 (stereo not drawn)	inactive	inactive	inactive	inactive	inactive			inactive	inactive	inactive	inactive	inactive	inactive	inactive	inactive	inactive	inactive		inactive
CC(=O)c1ccccc1[N+](=O)[O-]	inactive	inactive	inactive	inactive	inactive	inactive	inactive	inactive	inactive	inactive	inactive	inactive	inactive	inactive	inactive			inactive	inactive
N[C@H](C(=O)O)[C@@H](O)c1ccc(O)c(O)c1	inactive	inactive	inactive	inactive	26.6 µM (active)	inactive	inactive	inactive	inactive	inactive	inactive	inactive	inactive	inactive	inactive	inactive	inactive	inactive	inactive
CCOc1ccc2nc(S(N)(=O)=O)sc2c1	inactive	inactive	inactive	inactive		inactive	inactive	inactive	inactive	inactive	inactive	inactive	inactive	inactive	inactive		inactive	inactive	inactive
C=CCCC(=O)O	inactive	inactive	inactive	inactive	inactive	inactive	inactive	inactive	inactive	inactive	inactive	inactive	inactive	inactive	inactive	inactive	inactive	inactive	inactive
CCOCC(C)O (stereo not drawn)	inactive	inactive	inactive	inactive		inactive	inactive	inactive	inactive	inactive	inactive	inactive	inactive	inactive		inactive	inactive	inactive	inactive
O=C(O)CNC(=O)c1ccccc1	inactive	inactive	inactive	inactive	inactive	inactive	inactive		inactive	inactive	inactive	inactive	inactive	inactive		inactive		inactive	inactive
O=S(=O)(O)c1cc(O)c(O)c(S(=O)(=O)O)c1	inactive	inactive	inactive	inactive		inactive	inactive	inactive	inactive	inactive	inactive	inactive	inactive		inactive			inactive	inactive
COc1ccccc1OCC1CNC(=O)O1 (stereo not drawn)	inactive	inactive	inactive	inactive	inactive	inactive		inactive	inactive	inactive	inactive	inactive	inactive	inactive	inactive			inactive	inactive
